# High-throughput results deposited in PubChem BioAssay by NMMLSC.
# GRK2 inh – human GRK2 inhibition via aptamer displacement; P25098; bead flow cytometry, FAM-aptamer displacement from GRK2; inhibition of aptamer binding, % at 10 µM; 330,000 compounds, 0.59% hits; AID 488847;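 active = inhibition of aptamer binding above 40%, roughly 3 SD of noise, on plates passing a quality check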;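 note: median bead fluorescence of bound FAM aptamer so fluorescent compounds give negative values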
# MEKK2wt PB1 HTS – raises or lowers MEK5 binding to wildtype human MEKK2 PB1 domain. bead flow cytometry, Alexa488-MEK5 binding to MEKK2 WT; actives lie on both sides. binding response (% of control), % at 10 µM. 290,000 compounds, 1.1% hits. AID 1531; in the data active = binding response below about 67% or above about 130%
# B2AR ag – agonists of human beta-2 adrenergic receptor inducing internalization; P07550; response, % (no concentration beside the values); Am2.2-beta2AR cells, FAP receptor internalization, flow cytometry; AID 504454; 340,000 compounds, 0.43% hits;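 active = response above a set limit, near 3 SD of response in nonfluorescent compounds, cut at about 42% in these data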
# MEKK3 PB1 HTS – raises or lowers MEK5 binding to the human MEKK3 PB1 domain; AID 1529; 290,000 compounds, 1.4% hits; Q99759; bead-based flow cytometry, Alexa488-MEK5 binding to MEKK3; actives lie on both sides; 0 = blocked by unlabeled MEK5, 100 = vehicle; binding response (% of control), % at 10 µM;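 active = binding response more than 3 SD above or below the average of its plate-row segment, actives on both sides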;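 note: Alexa488 bead fluorescence after subtracting the streptavidin-only scavenger bead signal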
# Target sequence (Q99759 whole entry, looked up, the tested form may be a part): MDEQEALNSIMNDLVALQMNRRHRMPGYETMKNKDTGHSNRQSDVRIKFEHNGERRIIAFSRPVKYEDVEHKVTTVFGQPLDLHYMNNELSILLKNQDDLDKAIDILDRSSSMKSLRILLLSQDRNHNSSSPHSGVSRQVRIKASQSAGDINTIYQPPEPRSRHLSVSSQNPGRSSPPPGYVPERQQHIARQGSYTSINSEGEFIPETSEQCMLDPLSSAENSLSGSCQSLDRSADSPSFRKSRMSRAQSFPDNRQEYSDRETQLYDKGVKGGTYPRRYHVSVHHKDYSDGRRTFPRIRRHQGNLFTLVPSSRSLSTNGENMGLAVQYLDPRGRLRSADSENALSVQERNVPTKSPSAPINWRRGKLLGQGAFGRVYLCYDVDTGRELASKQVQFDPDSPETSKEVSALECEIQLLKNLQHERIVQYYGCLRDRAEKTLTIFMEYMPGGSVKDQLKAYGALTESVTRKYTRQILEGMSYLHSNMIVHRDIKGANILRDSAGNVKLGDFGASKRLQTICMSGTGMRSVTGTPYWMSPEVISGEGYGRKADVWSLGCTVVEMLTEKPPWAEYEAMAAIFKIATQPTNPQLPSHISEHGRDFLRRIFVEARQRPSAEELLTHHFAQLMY
# MEKK2mut PB1 HTS – signal of MEK5 binding to mutant human MEKK2 PB1 domain | bead flow cytometry, Alexa488-MEK5 binding to MEKK2 mutant | percent response, % at 10 µM | 290,000 compounds, 0.35% hits; in the data active = percent response above about 24%, passing the limit was not always enough
# MEKK2wt confirm – raises or lowers MEK5 binding to wildtype human MEKK2, retest | bead flow cytometry, Alexa488-MEK5 binding to MEKK2 WT; actives lie on both sides | binding response (% of control), % at 10 µM | shares compounds with MEKK3 PB1 HTS | AID 1892 | 5,900 compounds, 2.4% hits; in the data active = binding response below about 16% or above about 210%; inactive = in between
# MEKK2mut-MEK5 – signal of MEK5 binding to mutant human MEKK2, retest | shares compounds with MEKK3 PB1 HTS | bead flow cytometry, Alexa488-MEK5 binding to MEKK2 mutant | percent response, % at 10 µM | 5,900 compounds, 2% hits; in the data active = percent response mostly above about 71%, no sharp cut-off; inactive = mostly below about 38%;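 note: higher means compound restores mutant binding toward wildtype level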
# MEKK3 confirm – MEKK3-MEK5 PB1 inhibition, single concentration confirmation; shares compounds with MEKK3 PB1 HTS; bead flow cytometry, Alexa488-MEK5 binding to MEKK3; stronger effect = lower value; binding response (% of control), % at 10 µM; 5,900 compounds, 1.8% hits; AID 1894;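 active = binding response below 72% of control, or above a set upper limit, though filed actives all read lower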;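 note: 100% = DMSO only wells and 0% = binding blocked by excess unlabeled MEK5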
# The depositor's hits bear a star; nt = no result shown; [ ] = dose if it differs, or a comment. A selection: hits, their analogues and other compounds. The true share with any hit is near 2.9%.
SMILES,GRK2 inh,MEKK2wt PB1 HTS,B2AR ag,MEKK3 PB1 HTS,MEKK2mut PB1 HTS,MEKK2wt confirm,MEKK2mut-MEK5,MEKK3 confirm
CCn1c(SCC(=O)Nc2cc(C(C)(C)C)nn2-c2ccccc2)nnc1-c1cccs1,5.0,107.0,-10.8,151.0*,0.0,100.0,-10.0,101.0
COc1ccc(C2=NOC(C)(c3nnc(-c4ccncc4)o3)C2)cc1 (configuration not stated),4.0,97.0,-4.0,87.0,-2.0,nt,nt,nt
COC(=O)c1cn(-c2ccccc2)nc1-c1ccc(OC)cc1,7.0,99.0,-4.7,100.0,2.0,nt,nt,nt
CCS(=O)(=O)Nc1cccc(C2=NN(S(=O)(=O)CC)C(c3ccccc3)C2)c1 (configuration not stated),1.0,142.0*,-1.9,92.0,355.0*,98.0,-11.0,91.0
NC1=NC[C@H](Cc2ccc(O)cc2)N1CCc1cccc2ccccc12,0.0,152.0*,-1.5,116.0,50.0*,150.0,25.0,98.0
O=C(C[n+]1ccccc1)N/N=C/c1ccccc1Cl,0.0,nt,-7.8,nt,nt,nt,nt,nt
COc1ccccc1/C=N/NC(=O)C(=O)Nc1ccccc1OC(F)(F)C(F)F,1.0,104.0,-6.8,134.0*,1.0,97.0,-8.0,98.0
COc1cc(O)c(C(CC(=O)N2CCCC(C)C2)c2ccc(N(C)C)cc2)c(OC)c1 (configuration not stated),1.0,158.0*,3.9,127.0,2.0,103.0,0.0,101.0
O=C1c2ccc([N+](=O)[O-])cc2C(=O)N1Cc1cccnc1,0.0,118.0,-2.0,111.0,25.0*,105.0,-2.0,106.0
CCOC(=O)CSc1cc(=O)n(CC)c2ccccc12,0.0,123.0,17.2,129.0*,8.0,100.0,3.0,103.0
O=C(C[n+]1ccc(/C=C/c2ccccc2)cc1)c1ccc2c(c1)OCCO2,0.0,174.0*,5.9,101.0,32.0,142.0,23.0,97.0
CCC1(c2ccc(F)cc2)NC(=O)N(CC(=O)NCC(=O)Nc2cccc(C)c2C)C1=O (configuration not stated),0.0,nt,5.7,nt,nt,nt,nt,nt
O=C(Cc1ccc(-n2c(=O)[nH]c3ccsc3c2=O)cc1)NCc1cccnc1,4.0,109.0,-6.1,139.0*,1.0,103.0,0.0,101.0
CC(C)(C)c1ccc(C(=O)N2CCCN(C(=O)c3ccc(C(C)(C)C)cc3)CC2)cc1,1.0,98.0,-0.8,106.0,0.0,nt,nt,nt
CCOc1ccccc1N(CC(=O)NC1CCCC1)C(=O)CCCC(=O)Nc1ccccn1,0.0,2.0*[inhibitor],-6.0,2.0*[inhibitor],-39.0,95.0,-3.0,98.0
COC(=O)c1cc(C)sc1NC(=O)C1CC(=O)NN1Cc1ccccc1 (configuration not stated),7.0,108.0,-1.2,137.0*,1.0,98.0,-1.0,104.0
C[C@@H](NC(=O)c1[nH]cnc1C(=O)Nc1ccccc1)c1ccccc1,1.0,nt,16.4,nt,nt,nt,nt,nt
CSc1ccccc1NC(=O)CN(C)CC(=O)Nc1cc(C)ccc1C,0.0,96.0,1.1,68.0*[inhibitor],-2.0,99.0,-13.0,99.0
CC1CN(c2ccc([N+](=O)[O-])c(NCCOc3ccc(Cl)cc3)c2)CC(C)N1 (configuration not stated),0.0,222.0*,18.0,109.0,48.0*,163.0,31.0,103.0
CN[C@H](C)C(=O)NC[C@H]1O[C@@H](n2cnc3c(N)ncnc32)[C@H](O)[C@@H]1O,0.0,nt,2.0,nt,nt,nt,nt,nt
N#C/C(=C\C=C\c1ccccc1[N+](=O)[O-])C(=O)NC1CCCCC1,7.0,94.0,3.8,99.0,-1.0,nt,nt,nt
C=CCSc1nc2c(c(=O)[nH]1)C(c1ccccc1)C(C#N)=C(N)O2 (configuration not stated),20.0,108.0,7.9,132.0*,30.0,98.0,-5.0,97.0
COc1ccc(NC(=O)CN2C(=O)NC3(CCCc4ccccc43)C2=O)c(OC)c1 (configuration not stated),0.0,nt,-7.1,nt,nt,nt,nt,nt
CCCCN(CCCC)S(=O)(=O)c1ccc(NC(=O)Cc2cccs2)cc1,5.0,143.0*,51.0*,112.0,15.0,104.0,-8.0,104.0
Cc1nnc(SCC(=O)Nc2cc(C(C)(C)C)nn2-c2ccccc2)s1,0.0,95.0,0.9,92.0,-2.0,nt,nt,nt
SMILES,GRK2 inh,MEKK2wt PB1 HTS,B2AR ag,MEKK3 PB1 HTS,MEKK2mut PB1 HTS,MEKK2wt confirm,MEKK2mut-MEK5,MEKK3 confirm
COC(=O)C1=C(C)N(Cc2ccccc2)C(=NCc2cccc(C(F)(F)F)c2)N[C@H]1c1cccc(F)c1,nt,208.0*,37.2,108.0,89.0*,221.0*,64.0,108.0
Cc1nc(NC(=O)Nc2ccc(Cl)cc2)sc1C,0.0,106.0,5.0,103.0,7.0,nt,nt,nt
Cc1[nH]c2ccccc2c1/C=N/NC(=S)NC(C)C,13.0,18.0*,2.5,98.0,144.0*,105.0,4.0,96.0
O=S(=O)(NC1c2cccc3cccc(c23)C1Sc1ncccn1)c1ccccc1 (configuration not stated),0.0,100.0,0.2,144.0*,0.0,97.0,-4.0,105.0
COc1ccc(C(=O)Nc2nc(-c3ccccn3)cs2)cc1S(=O)(=O)N1CCOCC1,0.0,nt,13.9,nt,nt,nt,nt,nt
COC1=C/C(=C/c2c(N)n3cc(C)sc3nc2=O)C=CC1=O,0.0,92.0,-12.1,91.0,-4.0,nt,nt,nt
Cc1cc(NC(=O)COC(=O)CCS(=O)(=O)c2cc(Cl)ccc2Cl)no1,0.0,102.0,-1.1,101.0,5.0,nt,nt,nt
CCC1CCC2(CC1)NC(=O)N(CC(=O)NCc1ccccc1Cl)C2=O (configuration not stated),1.0,nt,-5.8,nt,nt,nt,nt,nt
CC1(C)CC(=O)C(Sc2ccc(Br)cc2)=C(O)C1,0.0,84.0,4.2,73.0*[inhibitor],-4.0,98.0,-7.0,90.0
COC(=O)c1ccc(C)c(NC(=O)CCCN2C(=O)CN(C)C2=O)c1,14.0,nt,4.3,nt,nt,nt,nt,nt
COC(=O)Cn1nc(-c2ccc(C)cc2)c2ccccc2c1=O,2.0,98.0,19.2,106.0,5.0,nt,nt,nt
O=C(NN=C1c2ccccc2-c2ccccc21)c1ccccc1Br,2.0,8.0*[inhibitor],-12.1,4.0*[inhibitor],-24.0,99.0,1.0,102.0
CCCCN1C(=O)C(C#N)CC2=C1CC(C)(C)CC2=O (configuration not stated),nt,nt,3.4,nt,nt,nt,nt,nt
CN1CCN(CCc2nc3cc(NC(=O)COc4ccc([N+](=O)[O-])cc4)ccc3n2C)CC1,0.0,108.0,-2.3,99.0,6.0,nt,nt,nt
O=C(NCC(F)(F)F)Nc1cccnc1,0.0,121.0,3.4,127.0*,22.0,105.0,1.0,101.0
COc1cc(OC)c2ccc(=O)oc2c1C(CC(=O)N1CCCC(C)C1)c1ccc2c(c1)OCO2 (configuration not stated),8.0,84.0,22.8,81.0,-16.0,nt,nt,nt
